# The source made the active and inactive calls. The rule behind the calls is not given here.
# System: Aerobactin synthetase IucA (Klebsiella pneumoniae, hypervirulent)
# Test: IucA enzyme inhibition, biochemical, LOPAC library, absorbance readout (AID 1346212);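 note: 100% = no compound wells and 0% = no enzyme wells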
# Conditions: IucA enzyme assay, absorbance (OD) readout; stronger effect = lower value;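 tested at 8 µM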
row,Compound,remaining activity
1,CCN(CC)CCOC(=O)c1ccc(N)cc1,106% (inactive)
2,O=c1[nH]cc(F)c(=O)[nH]1,98.4% (inactive)
3,C[C@](N)(Cc1ccc(O)cc1)C(=O)O,110% (inactive)
4,Nc1ccc(S(=O)(=O)Nc2ccnn2-c2ccccc2)cc1,99.3% (inactive)
5,NCCCCCC(=O)O,113% (inactive)
6,CN1CCN(C2=Nc3cc(Cl)ccc3Nc3ccccc32)CC1,127% (inactive)
7,O=c1c(O)c(-c2ccc(O)cc2O)oc2cc(O)cc(O)c12,122% (inactive)
8,CC(N=C(NC#N)Nc1ccncc1)C(C)(C)C (centres undefined),92.7% (inactive)
9,C[C@H]1c2cccc(O)c2C(O)=C2C(=O)[C@]3(O)C(O)=C(C(N)=O)C(=O)[C@@H](N(C)C)[C@@H]3[C@@H](O)[C@@H]21,104% (inactive)

# From PubChem BioAssay
